In all, about 2,100 compounds went through this assay and about 260 (12%) were called active. Roughly 58% stayed inconclusive and do not appear here. Calls follow the shape of the dose curve; as a rule, active = well fitted cell-killing curve with a large enough effect; inconclusive = small, poorly fitted or top-dose-only effect, or effect the other way; inactive = flat fitted curve, though single readings scatter. Some of the results follow. Entries that show only a call come without a potency.
Assay: Viability Counterscreen for Confirmatory qHTS for Inhibitors of ATXN expression; also: nearly all actives have a fitted effect of over 50% in size
Settings: HEK-293 ATXN2-luc cells viability, CellTiter-Fluor, 24 h
In short: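 Luminescence read-out (SteadyGlo, 5 min) followed a 30 min Gly-Phe-AFC (25 uM final) viability fluorescence read. ATXN2-luciferase reporter cells were exposed 24 h to a dilution series. Medium-only wells served as the 100% inhibition reference.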
Potency is read from the fitted curve at half-maximal effect.

SMILES | Potency
COC1=C(c2ccccc2)C(=O)c2ccccc2C1=O | inactive
COc1ccc(Cl)cc1S(=O)(=O)N1CCN(C(=O)c2n[nH]c(=O)c3ccccc23)CC1 | inactive
CC1CCN(Cc2c(C(=O)N/N=C/c3cc(Cl)ccc3O)nnn2-c2nonc2N)CC1 | inactive
CCOc1cc(/C=N/Nc2cc(C)nc(-n3nc(C)cc3C)n2)ccc1O | 3.98 µM (active)
Nc1c(C(=O)NCc2ccc3c(c2)OCO3)c2nc3ccccc3nc2n1CCCN1CCOCC1 | inactive
COc1cc(CNCc2ccncc2)cc(Br)c1OCc1ccccc1F | inactive
Cc1ccccc1SCC(=O)N1CCN(c2ccc(C(F)(F)F)cn2)CC1 | inactive
CCC(CC)C(=O)c1c[nH]c(C(=O)NCc2ccccn2)c1 | inactive
O=C(CSc1nnnn1-c1ccccc1)Nc1nsc(-c2ccccc2)n1 | inactive
COC(=O)c1ccc(N2CCOCC2)c(NC(=O)Nc2cccc(OC)c2)c1 | inactive
O=C(C(Br)=Cc1ccccc1)c1ccccc1 | 7.94 µM (active)
Cc1nc(-c2cccc(NC(=O)c3cccc(S(=O)(=O)N4CCCC4)c3)c2)cs1 | 28.2 µM (active)
NC(Cc1ccccc1)c1csc(Nc2nccc(C(F)(F)F)n2)n1 (stereo not given) | 14.1 µM (active)
COC(=O)c1ccc(C(=O)Nc2cc(Cl)ccc2Cl)cc1NC(=O)c1ccc(N(C)C)cc1 | inactive
Cc1ccc(Cc2cnc(NC(=O)/C(C#N)=C/c3ccc(-c4cccc([N+](=O)[O-])c4)o3)s2)cc1 | 22.4 µM (active)
Cc1ccc(C(=O)N2CCN(c3ccc(NC(=S)NC(=O)c4cccs4)cc3)CC2)cc1 | inactive
COc1ccc(Br)cc1C(=O)Nc1ccccc1N1CCN(C(=O)c2ccccc2)CC1 | inactive
COC(=O)Cc1[nH]n(-c2nc3ccccc3s2)c(=O)c1C(C)=Nc1ccc(C)cc1 | inactive
CCn1c(C)cc(C(=O)COC(=O)c2ccccc2[N+](=O)[O-])c1C | inactive
NCCCCCc1nnc(SCc2ccccc2Cl)o1 | inactive
COC(=O)c1sc(NC(=O)c2ccc(OC)cc2OC)nc1C | inactive
CCn1cc(C(=O)NCc2cccc(F)c2)c(=O)c2cc(F)c(N3CCN(C(=O)c4ccco4)CC3)cc21 | 22.4 µM (active)

SMILES | Potency
CC(C)(C)c1ccc(OCCn2nc(C(=O)O)c3ccccc3c2=O)cc1 | inactive
COc1ccc(C(NC(C)=O)c2cc(Cl)c3cccnc3c2O)cc1 (stereo not given) | 8.91 µM (active)
O=C(NCCc1csc(-c2ccc(Cl)cc2)n1)c1ccco1 | inactive
COc1cccc(OC)c1C(=O)OCC(=O)NC(=O)NCc1ccccc1 | inactive
CC(=O)c1cccc(NC(=O)c2cccc3c(-c4cccc(C(N)=O)c4)coc23)c1 | 20 µM (active)
CCC1=C(CC2NCCc3ccccc32)CC2c3cc(OC)c(OC)cc3CCN2C1 (stereo not given) | 10 µM (active)
COc1ccc(C)cc1Nc1nc(C)nc2sc(C)cc12 | inactive
Cc1cc(=O)[nH]c(N=N/C(=N/Nc2ccccc2C)c2ccccc2)n1 | 12.6 µM (active)
CN1C/C(=C/c2cccnc2)C(=O)/C(=C/c2cccnc2)C1 | inactive
c1cc2c(cc1-c1cnc3n1CCC3)OCCO2 | inactive
O=C(N/N=C/c1cc(Br)cc(Br)c1O)c1cccc(N2CCCC2=O)c1 | inactive
CCC(C)(C)c1ccc(OCCCC[n+]2ccccc2)c(C(C)(C)CC)c1 | inactive
COc1ccc(-c2sc3ccc(OC)cc3c2-c2ccc(O)cc2)cc1 | inactive
CCCCC(=O)NC(c1ccc(N(CC)CC)cc1)c1ccc2cccnc2c1O (stereo not given) | inactive
CC(C)C(=O)NC(c1ccccc1)c1cc([N+](=O)[O-])c2cccnc2c1O (stereo not given) | 22.4 µM (active)
NS(=O)(=O)c1ccc(CCNC(=O)COC(=O)/C=C/c2cc(Br)ccc2F)cc1 | inactive
COc1cc(C(=O)OC(C)C(=O)N2CCc3ccccc3C2)ccc1OCC(=O)N1CCOCC1 (stereo not given) | inactive
COc1ccc(-c2csc(NC(=O)c3ccccc3NS(=O)(=O)c3ccc(F)c(F)c3)n2)cc1 | 5.62 µM (active)
CCc1ccc(CNC(=O)C2CCN(c3nnc(C)c4c(C)n(-c5ccc(C)cc5)nc34)CC2)cc1 | 20 µM (active)
COc1cccc(NC(=O)CSc2nc3ncc(Br)cc3[nH]2)c1 | inactive
O=C(Nc1c(Cl)cccc1Cl)Oc1cccc2cccnc12 | inactive
C=CCNc1oc(-c2ccc(Cl)cc2)nc1C#N | inactive

SMILES | Potency
O=C(NCCc1ccccc1)c1ccc2nccnc2c1 | inactive
CCc1ccc(-n2cc(-c3ccc(F)cc3)[n+]3c2SCCC3)cc1 | inactive
O=C(Nc1ccc(Cl)c(Cl)c1)c1cccc(S(=O)(=O)NCc2cccnc2)c1 | 3.16 µM (active)
Cc1cc(N2CCN(c3nc(-c4ccccc4)cs3)CC2)c2ccccc2n1 | inactive
Cn1nnnc1Sc1ncnc2scc(-c3cccc(S(C)(=O)=O)c3)c12 | 22.4 µM (active)
O=C(N/N=C/c1c(O)n(Cc2ccccc2)c(=O)c2ccccc12)c1cccnc1 | inactive
C(=N\NC(=Nc1ccccc1)c1ccccn1)/c1ccccn1 | inactive
CC(=O)c1sc(NC(=O)c2cc(-c3ccccc3)nn2-c2ccccc2)nc1C | inactive
CC(C)COCc1ccc(O)c2ncccc12 | inactive
CCN(CC)S(=O)(=O)c1ccc(NC(=O)Nc2cccc(C(F)(F)F)c2)cc1 | inactive
CC1=NN(c2nc3ccccc3[nH]2)C(=O)C1Cc1ccccc1 (stereo not given) | 8.91 µM (active)
CCOc1ccc(CCNC(=O)c2ccc(OCc3c(C)noc3C)cc2)cc1OCC | inactive
O=C(CCN1CCN(c2ccccc2)CC1)N/N=C/c1ccccc1O | inactive
C=CCc1cccc(/C=N/NC(=O)CNc2ccccc2)c1O | inactive
Cc1ccnc(N2C(=O)c3cccc4c([N+](=O)[O-])ccc(c34)C2=O)c1 | inactive
CCN(CC)CCNc1ccc(CO)c2sc3ccccc3c(=O)c12 | 20 µM (active)
O=C1CCCC(O)=C1C=NCc1ccccc1 | inactive
O=C(Nc1ccc(N2CCOCC2)c(Cl)c1)c1c(F)c(F)c(F)c(F)c1F | inactive
CCNc1ccc(Br)cc(C(=O)/C=C/c2ccccc2Cl)c1=O | inactive
NC(=S)n1[nH]c(-c2ccc([N+](=O)[O-])cc2)c(N=Nc2cccc(Cl)c2)c1=O | 11.2 µM (active)
COc1ccc(/C=C/C(=O)c2ccc([N+](=O)[O-])o2)cc1OC | 8.91 µM (active)

From PubChem BioAssay AID1745850 (National Center for Advancing Translational Sciences (NCATS), 2022)
